195 variants from a collection of fitness landscapes (doi:10.1126/science.1257360) can be followed below.

Whole data set: some 140,000 sequences, median “enrichment ratio after two sorts for PhoP signalling” near 0, cut for the highest 2% near 11. For the sample, the highest values were picked, then their nearest neighbours and some sequences at random.

B1: PhoQ; a variant is named by its letters at X, in order, P23837 (parent)
chain: MKKLLRLFFPLSLRVRFLLATAAVVLVLSLAYGMVALIGYSVSFDKTTFRLLRGESNLFYTLAKWENNKLHVELPENIDKQSPTMTLIYDENGQLLWAQRDVPWLMKMIQPDWLKSNGFHEIEADVNDTSLLLSGDHSIQQQLQEVREDDDDAEMTHSVAVNVYPATSRMPKLTIVVVDTIPVELKSSYMVWSWFIYVLSANLLLVIPLLWVAAWWSLRPIEALAKEVRELEEHNRELLNPATTRELTSLVRNLNRLLKSERERYDKYRTTLTDLTHSLKTPLXXLQXXLRSLRSEKMSVSDAEPVMLEQISRISQQIGYYLHRASMRGGTLLSRELHPVAPLLDNLTSALNKVYQRKGVNISLDISPEISFVGEQNDFVEVMGNVLDNACKYCLEFVEISARQTDEHLYIVVEDDGPGIPLSKREVIFDRGQRVDTLRPGQGVGLAVAREITEQYEGKIVAGESMLGGARMEVIFGRQHSAPKDE

The experiment covers variants of B1. Kind of experiment: enrichment ratio after two sorts for PhoP signalling (ratio (wild type AVST 3.29)); higher = more functional. To be noted: with PhoP (E. coli).
As to RCNM, the enrichment ratio is not above 0.25.

As for THRA, the enrichment ratio was not above 0.25.

For the variant PAWH, the enrichment ratio was not above 0.25.

On to THDV, for which the enrichment ratio is not above 0.25.

Take RHTL: the enrichment ratio was not above 0.25.

Turning to GGCT, the enrichment ratio is 15.6.

As for GNCT, the enrichment ratio amounted to 10.8.

Consider TIQT, for which the enrichment ratio was determined as 12.7.

Turning to TEQT, the enrichment ratio came out at 23.1.

As to NEQT, the enrichment ratio is not above 0.25.

In the case of KRQT, the enrichment ratio is not above 0.25.

With TKTS, the enrichment ratio amounted to 11.9.

As for AIQT, the enrichment ratio is not above 0.25.

For RIQT, the enrichment ratio is not above 0.25.

As for AKTS, the enrichment ratio was determined as 5.9.

On to MKTS, for which the enrichment ratio is not above 0.25.

With TGCT, the enrichment ratio amounted to 1.82.

QLVG: the enrichment ratio is not above 0.25.

Take ADVM: the enrichment ratio is 6.88.

Take KTVF: the enrichment ratio is not above 0.25.

For the variant GTKH, the enrichment ratio was not above 0.25.

For IWLA, the enrichment ratio is not above 0.25.

In the case of HKCT, the enrichment ratio is not above 0.25.

As to TRCT, the enrichment ratio came out at 18.2.

Take ADQT: the enrichment ratio was not above 0.25.

On to TDQT, for which the enrichment ratio is 34.2.

As for TDCT, the enrichment ratio was found to be 14.8.

On to KDQT, for which the enrichment ratio is not above 0.25.

For HRCT, the enrichment ratio is not above 0.25.

In the case of ADCT, the enrichment ratio was not above 0.25.

Turning to FDCT, the enrichment ratio was not above 0.25.

For the variant KKCT, the enrichment ratio was not above 0.25.

Consider TKCT, for which the enrichment ratio was 38.2.

As for KRCT, the enrichment ratio is not above 0.25.

As to SNRN, the enrichment ratio was not above 0.25.

Turning to VNAY, the enrichment ratio was not above 0.25.

Consider NARV, for which the enrichment ratio was not above 0.25.

With WLPG, the enrichment ratio is not above 0.25.

On to LHMC, for which the enrichment ratio was not above 0.25.

Turning to VHGV, the enrichment ratio is not above 0.25.

With KDPY, the enrichment ratio was not above 0.25.

Turning to PSCV, the enrichment ratio was not above 0.25.

With KSQT, the enrichment ratio was not above 0.25.

With TKLT, the enrichment ratio was determined as 15.3.

For the variant KAQT, the enrichment ratio is not above 0.25.

As to TKKT, the enrichment ratio is not above 0.25.

For TKPT, the enrichment ratio was not above 0.25.

Turning to KKLT, the enrichment ratio was not above 0.25.

TKFT: the enrichment ratio is not above 0.25.

On to TKQT, for which the enrichment ratio stood at 11.7.

On to TKAT, for which the enrichment ratio was 14.5.

For TDYD, the enrichment ratio is not above 0.25.

Regarding WDAF, the enrichment ratio is not above 0.25.

As for MEHT, the enrichment ratio was determined as 24.2.

Turning to MLHT, the enrichment ratio was determined as 11.5.

In the case of MMHT, the enrichment ratio is not above 0.25.

QEHT: the enrichment ratio turned out to be 9.94.

As for NEHT, the enrichment ratio was not above 0.25.

With KLHT, the enrichment ratio is not above 0.25.

As to YYHT, the enrichment ratio was not above 0.25.

Take TEHT: the enrichment ratio worked out at 27.2.

As to MRHT, the enrichment ratio worked out at 0.477.

NWHY: the enrichment ratio is not above 0.25.

As for TYIE, the enrichment ratio is not above 0.25.

Turning to DLWY, the enrichment ratio is not above 0.25.

For KLWE, the enrichment ratio is not above 0.25.

For the variant KHER, the enrichment ratio was not above 0.25.

Regarding TVFL, the enrichment ratio is not above 0.25.

Take LIMQ: the enrichment ratio is not above 0.25.

As for NNDM, the enrichment ratio is not above 0.25.

Consider FCHM, for which the enrichment ratio is not above 0.25.

With TTSV, the enrichment ratio turned out to be 15.8.

On to ATSV, for which the enrichment ratio amounted to 12.7.

Consider YDSV, for which the enrichment ratio is not above 0.25.

Consider STSV, for which the enrichment ratio was 9.12.

Take KQSV: the enrichment ratio is not above 0.25.

With YTSV, the enrichment ratio was not above 0.25.

As to SWRT, the enrichment ratio was not above 0.25.

Regarding RRQV, the enrichment ratio is not above 0.25.

As for VWEC, the enrichment ratio was not above 0.25.

As to TEPM, the enrichment ratio is not above 0.25.

As to TETR, the enrichment ratio is not above 0.25.

On to METE, for which the enrichment ratio is not above 0.25.

On to QETE, for which the enrichment ratio was not above 0.25.

Consider TETK, for which the enrichment ratio is not above 0.25.

On to TETS, for which the enrichment ratio stood at 13.7.

In the case of TETE, the enrichment ratio stood at 18.8.

Consider TETM, for which the enrichment ratio is 22.4.

Turning to TETA, the enrichment ratio was not above 0.25.

In the case of TETI, the enrichment ratio is 17.3.

Take TETD: the enrichment ratio turned out to be 2.04.

For the variant RPDP, the enrichment ratio is not above 0.25.

For MVRG, the enrichment ratio is not above 0.25.

For NTNY, the enrichment ratio is not above 0.25.

Turning to LYEH, the enrichment ratio is not above 0.25.

For IGTK, the enrichment ratio is not above 0.25.

With WQPW, the enrichment ratio is not above 0.25.

For PICS, the enrichment ratio is not above 0.25.

With DNDH, the enrichment ratio was not above 0.25.

WQRE: the enrichment ratio is not above 0.25.

LRQP: the enrichment ratio is not above 0.25.

In the case of HPHL, the enrichment ratio was not above 0.25.

As for GFYA, the enrichment ratio was not above 0.25.

Take DGSI: the enrichment ratio was not above 0.25.

Consider GYWI, for which the enrichment ratio is not above 0.25.

As to IGSE, the enrichment ratio is not above 0.25.

As for METG, the enrichment ratio worked out at 4.62.

On to TETG, for which the enrichment ratio was determined as 35.8.

As to QETG, the enrichment ratio is not above 0.25.

On to SFGG, for which the enrichment ratio is not above 0.25.

Regarding PIPY, the enrichment ratio was not above 0.25.

With KIVE, the enrichment ratio was not above 0.25.

With EFFM, the enrichment ratio was not above 0.25.

On to SRSN, for which the enrichment ratio was not above 0.25.

In the case of SNSN, the enrichment ratio amounted to 12.5.

With YTSN, the enrichment ratio is not above 0.25.

On to SSSN, for which the enrichment ratio came out at 12.1.

Regarding KSSN, the enrichment ratio is not above 0.25.

In the case of STSN, the enrichment ratio came out at 11.3.

As to SQSN, the enrichment ratio came to 7.46.

As to SLSN, the enrichment ratio amounted to 8.45.

Regarding SDSN, the enrichment ratio is not above 0.25.

On to KQSN, for which the enrichment ratio was not above 0.25.

Regarding NSSN, the enrichment ratio is not above 0.25.

Regarding SCSN, the enrichment ratio was determined as 12.3.

For the variant DMGM, the enrichment ratio is not above 0.25.

Regarding VHGA, the enrichment ratio is not above 0.25.

Consider FTWC, for which the enrichment ratio is not above 0.25.

RPLR: the enrichment ratio was not above 0.25.

Take EKAY: the enrichment ratio is not above 0.25.

As for FPIV, the enrichment ratio is not above 0.25.

Turning to TGSN, the enrichment ratio was 8.1.

SGSG: the enrichment ratio was determined as 8.15.

Turning to SGSN, the enrichment ratio is 13.3.

Take WDWH: the enrichment ratio was not above 0.25.

In the case of SRSH, the enrichment ratio is not above 0.25.

With SQSQ, the enrichment ratio was found to be 8.8.

For DDSC, the enrichment ratio was not above 0.25.

On to SEFC, for which the enrichment ratio was 10.4.

Regarding SESK, the enrichment ratio was 5.02.

Turning to SETC, the enrichment ratio was 13.2.

On to SRSQ, for which the enrichment ratio is not above 0.25.

With SESH, the enrichment ratio was 13.1.

Regarding SESQ, the enrichment ratio was 13.9.

As to SENK, the enrichment ratio is not above 0.25.

With KYSC, the enrichment ratio was not above 0.25.

As to SESC, the enrichment ratio is 18.4.

Turning to LSYF, the enrichment ratio amounted to 0.698.

Turning to FERS, the enrichment ratio is not above 0.25.

As for FKHR, the enrichment ratio was not above 0.25.

For the variant QKRW, the enrichment ratio is not above 0.25.

Turning to TIRN, the enrichment ratio was not above 0.25.

With KKEL, the enrichment ratio was not above 0.25.

For the variant MLWA, the enrichment ratio was not above 0.25.

For the variant HFVY, the enrichment ratio was not above 0.25.

As to GASL, the enrichment ratio was 3.66.

As to SEEC, the enrichment ratio was found to be 15.4.

Consider SETW, for which the enrichment ratio turned out to be 3.01.

As to SETG, the enrichment ratio is 9.95.

Regarding SETM, the enrichment ratio was 18.3.

In the case of KYEC, the enrichment ratio is not above 0.25.

Consider SETA, for which the enrichment ratio was 10.5.

As to SETI, the enrichment ratio was 19.9.

In the case of SETH, the enrichment ratio came to 15.6.

In the case of METM, the enrichment ratio was determined as 4.44.

In the case of SETK, the enrichment ratio is not above 0.25.

On to SLEC, for which the enrichment ratio was not above 0.25.

As for ICMG, the enrichment ratio was not above 0.25.

Regarding NYHW, the enrichment ratio was not above 0.25.

As for EGMK, the enrichment ratio is not above 0.25.

SVFE: the enrichment ratio was not above 0.25.

On to PKCE, for which the enrichment ratio was not above 0.25.

Regarding LWIA, the enrichment ratio is not above 0.25.

As to VVHK, the enrichment ratio was not above 0.25.

Regarding PWSL, the enrichment ratio is not above 0.25.

For YMEP, the enrichment ratio is not above 0.25.

For the variant SEMH, the enrichment ratio was determined as 19.3.

Regarding STMH, the enrichment ratio is 8.42.

Regarding SASH, the enrichment ratio amounted to 12.2.

Turning to SETD, the enrichment ratio was not above 0.25.

As to SASK, the enrichment ratio was not above 0.25.

Consider SANH, for which the enrichment ratio is not above 0.25.

Take SETE: the enrichment ratio was 5.75.

On to SETS, for which the enrichment ratio amounted to 12.

For the variant KYMH, the enrichment ratio was not above 0.25.

As to DGLS, the enrichment ratio was not above 0.25.

For the variant FPTK, the enrichment ratio is not above 0.25.

For DPHW, the enrichment ratio was not above 0.25.

On to WDVW, for which the enrichment ratio was not above 0.25.

For QFAR, the enrichment ratio was not above 0.25.

Consider VVQA, for which the enrichment ratio was not above 0.25.

Consider PSLS, for which the enrichment ratio is not above 0.25.

On to WGGY, for which the enrichment ratio was not above 0.25.

Take ITTH: the enrichment ratio was not above 0.25.

For DSGI, the enrichment ratio was not above 0.25.
